Results reported in the supplement of paper PMC6763611.

Tested on: Plasmodium falciparum NF54
Assay: growth inhibition relative to untreated control; higher = more inhibition
Conditions: 72 h
Method in brief: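 Ring-stage P. falciparum NF54 parasites at 1% hematocrit and 1% parasitemia were dispensed at 100 μL/well into dark 96-well half-area plates and given a single dose of test compound at 5 μM or 1 μM for 72 h at 37 °C. Incubation took place in minimal RPMI, either alone or supplemented with the chorismate end-products folate (2.2 μM), pABA (7.3 μM), pHBA (7.3 μM), tyrosine (111 μM), phenylalanine (90 μM) and tryptophan. Growth inhibition was determined with SYBR Green relative to untreated wells, using uninfected erythrocytes for background.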

[1] = 1 µM, MM + chorismate end-products (CM screening medium)
[2] = 5 µM, MM + chorismate end-products (CM screening medium)

| Compound | growth inhibition [1] [%] | growth inhibition (1 µM, minimal medium (MM)) [%] | growth inhibition [2] [%] | growth inhibition (5 µM, minimal medium (MM)) [%] |
| --- | --- | --- | --- | --- |
| COc1cccc(-c2nc3c(N4CCCC4)cccc3n2CC2CCCN2)n1 (stereo not drawn) | 79.8 | 71.2 | 96.1 | 89.8 |
| COc1cc(-c2cc(-c3ccc(S(C)(=O)=O)cc3)cnc2N)ccc1O | > 100 | > 100 | 96.8 | 96 |
| CCOC(=O)c1noc(N)c1-c1ccccc1 | 59.8 | 12.2 | 44.4 | 0.705 |
| C[C@H](C(N)=O)N1CCCC[C@@H]1c1ccc(OCc2cccc(F)c2)cc1 | 45.1 | < 0 | 14.2 | 15.9 |
| O=C(NCCN1CCCC1)c1cc(NCCCCN2CCC(F)(F)CC2)nc2ccc(Cl)cc12 | 100 | 98.4 | 90.7 | 96.9 |
| Cc1nnc(NC(=O)c2cn(-c3ccccc3)nc2-c2ccccc2C)o1 | 89.2 | 87.7 | 83.6 | 83.6 |
| COc1ccc(OC)c(NCc2ccc3nc(N)nc(N)c3c2Cl)c1 | 99.9 | > 100 | 96.1 | 94.2 |
| CCC(Sc1nc2ccccc2o1)C(=O)Nc1nccs1 (stereo not drawn) | 66.4 | 33 | 60 | 3.39 |
| COc1cccc(OCC(=O)c2ccc(Br)cc2)c1 | < 0 | < 0 | < 0 | < 0 |
| OCc1ccc(-c2cncc(Nc3cccc(Cl)c3)c2)cc1 | 78.7 | > 100 | 83.2 | 85 |
| COc1ccc(Nc2ccccc2NC(=O)c2ccc(O)nc2)cc1 | 12.7 | < 0 | < 0 | < 0 |
| COc1ccc(-c2cncc3ccc(C(=O)NCCCn4ccnc4)nc23)cc1 | 22.9 | 72 | 84.4 | 92.4 |
| Cc1cccc(NC(=O)c2cc(S(=O)(=O)N(C)c3ccc(F)cc3)ccc2Cl)n1 | 86.6 | 82.9 | 87.9 | 91.5 |
| Clc1ccc(-n2cc(COc3ccnc4ccccc34)nn2)cc1 | 4.03 | < 0 | 32.4 | 16 |
| O=C(NC1CC1)c1ccc(N2CCC(Cc3ccccc3)CC2)nc1 | 95.5 | 91.8 | 95.7 | 92.1 |
| O=C(NCCc1ccccc1)c1cc(-c2cccnc2)cnc1NCC1CC1 | 77.5 | > 100 | 59.2 | 47 |
| NCCC(O)C(=O)N[C@@H]1C[C@H](N)[C@@H](OC2O[C@H](CN)[C@@H](O)[C@H](O)[C@H]2O)[C@H](O)C1OC1O[C@H](CO)[C@@H](O)[C@H](N)[C@H]1O (stereo partly drawn) | 46 | 17.2 | < 0 | < 0 |
